From PubChem BioAssay
ELG1 genotox: genotoxicity induction in ELG1-luciferase HEK293T cells; Potency, µM (doses to about 46 µM), hits mostly activators; AID 504466; HEK293T ELG1-luciferase reporter, luminescence, 16 h; actives 1.3% (n = 330,000); note: nearly all actives have a fitted effect of over 60% in size
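Cells (2,000/well) expressing the ELG1-luciferase fusion are dosed by pin tool and kept 16 hr at 37 °C, 5% CO2. Signal comes from ONE-Glo luciferase reagent after 30 min at room temperature.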
NPC1 promoter act: activators of NPC1 promoter; Huh7 NPC1 promoter luciferase reporter, 24 h; AID 485313; actives 2.4% (n = 320,000); Potency, µM (highest dose often 9.22 µM), actives largely listed as activators; note: nearly all actives have a fitted effect of over 60% in size
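Stably transfected Huh7 (NPC1 promoter→luciferase), 1500 cells/well in Opti-MEM + 10% FBS, 2 h settle, then compound 24 h at 37 °C. Luminescence after 10 min with Amplite reagent.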
SMN2 splice up: increases expression of the SMN2 splice variant; HEK293 SMN2-luciferase splicing reporter, luminescence, 30-36 h; actives 2.8% (n = 210,000); Potency, µM (titrated, usually from 46.1 µM), actives largely listed as activators; note: nearly all actives have a fitted effect of over 55% in size
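HEK293 cells carry an SMN2 […]–luciferase reporter in which exon 7 inclusion puts luciferase in frame. Cells were plated 10-12 h before compound addition, then incubated 30-36 h at 37C. ONE-Glo luminescence was read; sodium butyrate at 4.5 mM final served as control.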
FLuc counter: firefly luciferase modulation, counter-screen for miR-21 project; P08659; purified FLuc, Km substrates, luminescence inhibition; actives 6.9% (n = 360,000); Potency, µM (titrated, usually from 57.5 µM), actives largely listed as inhibitors; note: nearly all actives have a fitted effect of over 55% in size
Target sequence (P08659 whole entry, looked up): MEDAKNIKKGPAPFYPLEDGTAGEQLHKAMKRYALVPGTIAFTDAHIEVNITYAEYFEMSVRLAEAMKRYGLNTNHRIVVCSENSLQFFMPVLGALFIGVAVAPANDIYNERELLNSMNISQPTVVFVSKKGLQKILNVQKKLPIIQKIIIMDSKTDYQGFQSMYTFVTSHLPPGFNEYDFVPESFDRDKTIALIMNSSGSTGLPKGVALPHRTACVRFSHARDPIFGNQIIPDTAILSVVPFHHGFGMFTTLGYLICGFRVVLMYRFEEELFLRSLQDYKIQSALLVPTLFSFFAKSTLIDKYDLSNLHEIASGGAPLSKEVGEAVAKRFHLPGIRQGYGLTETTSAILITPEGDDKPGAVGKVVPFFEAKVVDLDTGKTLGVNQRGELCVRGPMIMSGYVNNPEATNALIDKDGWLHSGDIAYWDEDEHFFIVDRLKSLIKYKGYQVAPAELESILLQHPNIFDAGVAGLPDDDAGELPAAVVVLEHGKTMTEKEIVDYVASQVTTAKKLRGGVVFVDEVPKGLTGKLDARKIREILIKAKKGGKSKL
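Purified P. pyralis luciferase (10nM final) with 10uM D-luciferin and 10uM ATP (Km levels) in 50mM Tris acetate pH 7.5, 10mM Mg acetate, 0.01% Tween-20, 0.05% BSA; qHTS 6-point titration, ~60 µM downward; luminescence read.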
Rab9 prom act: activates the Rab9 promoter; Huh7 Rab9 promoter-luciferase reporter, luminescence, 24 h; AID 485297; actives 2.8% (n = 320,000); Potency, µM (series often up to 9.22 µM), hits mostly activators; note: nearly all actives have a fitted effect of over 60% in size
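Luminescence from Amplite-detected luciferase (10 minutes, ambient) reports Rab9 promoter activation. Before that, stable Rab9-luciferase Huh7 cells (1500/well, reduced-serum OP-MEM I plus 10% FBS) were exposed to compound for 24 hours at 37C.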
ELG1 DNA repair: inhibitors of ELG1-dependent DNA repair in HEK293T cells. HEK293T ELG1-luciferase reporter, luminescence, 16 h; DNA damage induced by 5-fluorouridine. Potency, µM (titrated, usually from 46.1 µM), usual class: inhibitors. actives 2.3% (n = 330,000). AID 504467; note: nearly all actives have a fitted effect of over 55% in size
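HEK293T cells expressing luciferase-tagged ELG1 (2,000/well) received 5-Fluorouridine plus compound or DMSO for 16 hr at 37 °C. Luciferase was read by ONE-Glo luminescence after 30 min at room temperature.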
A number is an active result; [ ] = remark or other dose. Shown are actives, neighbours in structure and some others; about 9.4% of the full set was active somewhere. Calls come from the whole dose curve; as a rule, active = well fitted curve in the direction sought with a large enough effect; inconclusive = small, poorly fitted or top-dose-only effect, or another doubt; inactive = no such curve, though single readings can be large; an effect the other way counts as inactive or inconclusive.

Results for N#CC1(C#N)CC(C=O)=C(N)C1(C#N)CC(=O)C12CC3CC(CC(C3)C1)C2 (stereo not drawn) ?
ELG1 genotox: inactive; NPC1 promoter act: inactive; SMN2 splice up: inactive; FLuc counter: inactive; Rab9 prom act: inactive; ELG1 DNA repair: 16µM

Results for O=C(O)c1cc(-c2cccc([N+](=O)[O-])c2)n[nH]1 ?
ELG1 genotox: inactive; NPC1 promoter act: inactive; SMN2 splice up: inactive; FLuc counter: inconclusive; Rab9 prom act: inactive; ELG1 DNA repair: inactive

What do the screens show for `COc1ccc(-n2cnc3sc(-c4ccccc4)cc3c2=O)cc1`?
ELG1 genotox: inconclusive; NPC1 promoter act: 0.56µM; SMN2 splice up: 6.3µM; FLuc counter: inconclusive; Rab9 prom act: 0.63µM; ELG1 DNA repair: inconclusive

How did CC(Oc1ccc(F)cc1)C(=O)Nc1ccc2ccccc2c1 (stereo not drawn) do in these assays?
ELG1 genotox: inactive; NPC1 promoter act: inactive; SMN2 splice up: inconclusive; FLuc counter: inconclusive; Rab9 prom act: inactive; ELG1 DNA repair: inconclusive

What do the screens show for `Cc1cc(C)n2nc(C(=O)NNC(=O)c3ccccc3)nc2n1`?
ELG1 genotox: inactive; NPC1 promoter act: inactive; SMN2 splice up: inactive; FLuc counter: inactive; Rab9 prom act: inactive; ELG1 DNA repair: inactive

What do the screens show for `Cc1ccc(S(=O)(=O)NCC2CCC(C(=O)NCCc3ccc(Cl)cc3)CC2)cc1` (stereo not drawn)?
FLuc counter: inactive

What do the screens show for `CCCC(=O)Nc1ccc(-c2nc3cc(C)ccc3o2)cc1`?
ELG1 genotox: inconclusive; NPC1 promoter act: 0.5µM; SMN2 splice up: 1.3µM; FLuc counter: 0.54µM; Rab9 prom act: 0.5µM; ELG1 DNA repair: inconclusive

How did Cc1ccc(-n2nnc3c(sc4nc(C)c(C)cc43)c2=O)cc1Cl do in these assays?
SMN2 splice up: inactive; FLuc counter: inactive

How did COCC(=O)NNC(=O)c1ccccc1OC do in these assays?
ELG1 genotox: inactive; NPC1 promoter act: inactive; SMN2 splice up: inactive; FLuc counter: inactive; Rab9 prom act: inactive; ELG1 DNA repair: inactive

What do the screens show for `O=C(O)c1cccc(N/N=C/c2cn(-c3ccccc3)nc2-c2cccs2)c1`?
ELG1 genotox: inconclusive; NPC1 promoter act: 3.5µM; SMN2 splice up: 14µM; FLuc counter: 1.3µM; Rab9 prom act: 2µM; ELG1 DNA repair: inconclusive

Results for c1ccc2c(Nc3nc4c(s3)CCCC4)cccc2c1 ?
ELG1 genotox: inconclusive; NPC1 promoter act: inconclusive; SMN2 splice up: inconclusive; FLuc counter: 4.78µM; Rab9 prom act: 3.55µM; ELG1 DNA repair: inconclusive

What do the screens show for `Cc1ccc(NC2=C/C(=N/S(=O)(=O)c3cccs3)c3ccccc3C2=O)cc1C`?
ELG1 genotox: inactive; NPC1 promoter act: inconclusive; SMN2 splice up: inconclusive; FLuc counter: inactive; Rab9 prom act: inconclusive; ELG1 DNA repair: inconclusive

What do the screens show for `CS(=O)(=O)N1CCN(c2ccccc2NC(=O)c2cc3ccccc3o2)CC1`?
ELG1 genotox: inactive; NPC1 promoter act: inactive; FLuc counter: inactive; Rab9 prom act: inactive; ELG1 DNA repair: 20.6µM

What do the screens show for `Cc1ccc(SCc2cc(=O)[nH]c(/N=C(\N)Nc3ccccc3Sc3ccccc3)n2)cc1`?
ELG1 genotox: inactive; NPC1 promoter act: inactive; SMN2 splice up: inactive; FLuc counter: inactive; Rab9 prom act: inactive; ELG1 DNA repair: inactive

What do the screens show for `O=[N+]([O-])c1ccc([C@@H](Nc2ccccc2)c2ccc3cccnc3c2O)cc1`?
SMN2 splice up: inactive[9.22 µM]

How did CCOC(=O)N1CCN(C(=O)c2cc(COc3cccc(C(C)=O)c3)on2)CC1 do in these assays?
ELG1 genotox: inactive; NPC1 promoter act: inactive; FLuc counter: inconclusive; Rab9 prom act: inconclusive; ELG1 DNA repair: inconclusive

What do the screens show for `Cc1nc(-c2ccc(S(=O)(=O)NCC3CCN(C(=O)OC(C)(C)C)CC3)s2)cs1`?
ELG1 genotox: inactive; NPC1 promoter act: inactive; FLuc counter: inactive; Rab9 prom act: inactive; ELG1 DNA repair: 20.6µM

How did N#Cc1ccccc1NC(=O)c1ccc2c(c1)OCCO2 do in these assays?
ELG1 genotox: inconclusive; NPC1 promoter act: inconclusive; FLuc counter: 21µM; Rab9 prom act: inconclusive; ELG1 DNA repair: inconclusive

What do the screens show for `COc1ccccc1C(=O)NNC(=O)c1ccccc1F`?
ELG1 genotox: inconclusive; NPC1 promoter act: inconclusive; SMN2 splice up: 25µM; FLuc counter: 15µM; Rab9 prom act: inactive; ELG1 DNA repair: inconclusive

Results for O=C(N/N=C/c1cn(-c2ccccc2)nc1-c1ccccc1)c1ccco1 ?
ELG1 genotox: inactive; NPC1 promoter act: inactive; SMN2 splice up: inconclusive; FLuc counter: inactive; Rab9 prom act: inactive; ELG1 DNA repair: inactive

What do the screens show for `Cc1ccc(C(=O)Nc2ncc(Cc3ccc(F)cc3)s2)o1`?
ELG1 genotox: inconclusive; NPC1 promoter act: 2.5µM; SMN2 splice up: 11µM; FLuc counter: 2.7µM; Rab9 prom act: 2.8µM; ELG1 DNA repair: inconclusive

Results for Cc1ccc(C(=O)NCc2nnc(SCC(=O)Nc3ccccc3)n2C)cc1 ?
ELG1 genotox: inactive; NPC1 promoter act: inactive; SMN2 splice up: inactive; FLuc counter: 21.3µM; Rab9 prom act: inactive; ELG1 DNA repair: inactive

How did O=C(O)c1cccc(Cn2c(Cl)c(/C=N/Nc3ccccc3)sc2=O)c1 do in these assays?
ELG1 genotox: inactive; NPC1 promoter act: inactive; SMN2 splice up: inactive; FLuc counter: 26.9µM; Rab9 prom act: inactive; ELG1 DNA repair: inactive

How did CCn1c(SCC(=O)NCc2cccs2)nnc1-c1ccncc1 do in these assays?
ELG1 genotox: inactive; NPC1 promoter act: inactive; SMN2 splice up: inactive; FLuc counter: inactive; Rab9 prom act: inconclusive; ELG1 DNA repair: inactive

How did COc1cccc(-c2cc(C(=O)N3CCc4ccccc4C3)[nH]n2)c1 do in these assays?
ELG1 genotox: inconclusive; NPC1 promoter act: inactive; FLuc counter: 10.7µM; Rab9 prom act: inactive; ELG1 DNA repair: inconclusive

Results for Nc1nnc(-c2ccc(Cl)cc2Cl)s1 ?
ELG1 genotox: inconclusive; NPC1 promoter act: inactive; FLuc counter: 12µM; Rab9 prom act: inconclusive; ELG1 DNA repair: inconclusive

How did CC(C)Cn1c(/C=N/Nc2nc3ccccc3[nH]2)nc2ccccc21 do in these assays?
ELG1 genotox: inconclusive; NPC1 promoter act: inactive; SMN2 splice up: inactive; FLuc counter: inconclusive; Rab9 prom act: inactive; ELG1 DNA repair: inactive

What do the screens show for `Clc1ccccc1-c1csc(Nc2cccnc2)n1`?
ELG1 genotox: inactive; NPC1 promoter act: 2.82µM; FLuc counter: inconclusive; Rab9 prom act: inconclusive; ELG1 DNA repair: inactive

How did Cc1ccc(OCCn2c(=O)n(C)c3ccccc32)cc1 do in these assays?
ELG1 genotox: inconclusive; NPC1 promoter act: 3.2µM; FLuc counter: 11µM; Rab9 prom act: 2.8µM; ELG1 DNA repair: inconclusive
